We go through one sequence from PMC7862700, “An all-to-all approach to the identification of sequence-specific readers for epigenetic DNA modifications on cytosine”.

Assay in all cases: DAPPL (digital affinity profiling via proximity ligation, sequencing); 10 mM Tris-HCl pH 7.5, 50 mM NaCl, 1 mM DTT, 4% glycerol, room temperature, 30 min; GST-TFs on glutathione beads, 16-mer random dsDNA library, 0.1% formaldehyde crosslink after washing; high values mean tight binding
For one assay, the target named is T1, FLI1 (Homo sapiens, UniProt Q01543 1-452).
T1 sequence: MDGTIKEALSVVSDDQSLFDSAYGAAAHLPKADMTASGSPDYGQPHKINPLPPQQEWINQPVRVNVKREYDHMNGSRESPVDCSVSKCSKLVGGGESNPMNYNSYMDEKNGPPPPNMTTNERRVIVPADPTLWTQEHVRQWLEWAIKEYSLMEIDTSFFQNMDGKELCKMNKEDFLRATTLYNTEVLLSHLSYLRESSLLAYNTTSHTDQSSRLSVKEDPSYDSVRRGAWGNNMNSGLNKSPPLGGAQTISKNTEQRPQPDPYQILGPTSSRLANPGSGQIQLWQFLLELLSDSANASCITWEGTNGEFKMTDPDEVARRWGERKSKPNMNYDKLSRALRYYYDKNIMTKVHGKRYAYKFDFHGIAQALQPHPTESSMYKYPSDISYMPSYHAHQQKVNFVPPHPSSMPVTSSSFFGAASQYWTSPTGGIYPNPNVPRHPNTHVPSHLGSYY
The conditions noted are these: protein: recombinant; tags: N-terminal GST; dsDNA, one strand shown. A digest of the protocol: (§1)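 Each value of binding signal is a hexamer's read frequency for a factor divided by the same hexamer's frequency in the tag-only sample. Barcoded, bead-captured GST fusions of human transcription factors made in yeast were pooled with that sample and incubated with 200 nmole of a random double-stranded 16-mer DNA library in Tris/NaCl/DTT/glycerol buffer at room temperature for 30 min. Washing, 0.1% formaldehyde crosslinking, proximity ligation, PCR and Illumina NextSeq500 sequencing followed.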

For a further assay, the target named is T2, ELK1 (Homo sapiens, UniProt P19419 1-428).
T2 sequence: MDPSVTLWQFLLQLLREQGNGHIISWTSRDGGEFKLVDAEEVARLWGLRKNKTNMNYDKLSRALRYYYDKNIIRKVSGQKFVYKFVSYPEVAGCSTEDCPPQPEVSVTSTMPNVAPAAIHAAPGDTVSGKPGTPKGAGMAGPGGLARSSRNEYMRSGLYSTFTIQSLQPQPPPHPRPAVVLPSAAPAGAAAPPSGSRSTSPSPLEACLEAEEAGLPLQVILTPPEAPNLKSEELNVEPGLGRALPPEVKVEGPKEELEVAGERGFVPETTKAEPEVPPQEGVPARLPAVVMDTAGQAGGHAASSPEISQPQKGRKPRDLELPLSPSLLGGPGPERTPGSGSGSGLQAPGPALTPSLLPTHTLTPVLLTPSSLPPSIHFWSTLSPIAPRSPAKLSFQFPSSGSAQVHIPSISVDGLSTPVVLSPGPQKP
The following applies: protein: recombinant; tags: N-terminal GST; dsDNA, one strand shown. A digest of the protocol: as §1

Another assay deals with T3, GABPA (Homo sapiens, UniProt Q06546 1-454).
T3 sequence: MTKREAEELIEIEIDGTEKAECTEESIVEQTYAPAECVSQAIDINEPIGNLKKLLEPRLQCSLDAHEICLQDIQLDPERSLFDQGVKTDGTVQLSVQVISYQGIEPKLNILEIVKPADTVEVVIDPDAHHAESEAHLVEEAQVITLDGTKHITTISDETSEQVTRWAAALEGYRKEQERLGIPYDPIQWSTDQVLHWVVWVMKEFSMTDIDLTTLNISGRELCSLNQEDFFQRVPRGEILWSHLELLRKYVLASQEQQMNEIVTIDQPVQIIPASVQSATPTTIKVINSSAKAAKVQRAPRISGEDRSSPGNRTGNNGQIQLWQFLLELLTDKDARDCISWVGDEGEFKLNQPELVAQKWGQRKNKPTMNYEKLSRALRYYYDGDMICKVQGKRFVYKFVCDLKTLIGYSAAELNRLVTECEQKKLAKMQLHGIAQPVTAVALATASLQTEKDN
The conditions noted are these: protein: recombinant; tags: N-terminal GST; dsDNA, one strand shown. A digest of the protocol:
as §1

A further assay deals with T4, ERG (Homo sapiens, UniProt P11308 1-479).
T4 sequence: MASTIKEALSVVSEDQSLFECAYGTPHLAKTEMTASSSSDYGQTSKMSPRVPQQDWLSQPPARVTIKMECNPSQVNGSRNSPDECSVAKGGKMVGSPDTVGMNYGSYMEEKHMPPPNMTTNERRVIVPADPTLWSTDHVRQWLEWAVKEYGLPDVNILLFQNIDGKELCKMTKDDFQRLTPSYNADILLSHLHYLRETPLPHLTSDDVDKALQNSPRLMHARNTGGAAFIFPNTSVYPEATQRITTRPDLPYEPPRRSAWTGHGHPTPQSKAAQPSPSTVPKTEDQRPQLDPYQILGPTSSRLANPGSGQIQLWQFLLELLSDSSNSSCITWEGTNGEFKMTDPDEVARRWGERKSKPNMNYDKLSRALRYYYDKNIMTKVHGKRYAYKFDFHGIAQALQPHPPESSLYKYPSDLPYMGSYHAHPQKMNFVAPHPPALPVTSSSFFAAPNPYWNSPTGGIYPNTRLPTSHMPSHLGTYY
The conditions noted are these: protein: recombinant; tags: N-terminal GST; dsDNA, one strand shown. A digest of the protocol: as §1

A further assay addresses ELF1 (Homo sapiens, UniProt P32519 1-619). The conditions noted are these: protein: recombinant; tags: N-terminal GST; dsDNA, one strand shown. A digest of the protocol:
as §1

For the next assay, the target named is T5, EHF (Homo sapiens, UniProt Q9NZC4 1-300).
T5 sequence: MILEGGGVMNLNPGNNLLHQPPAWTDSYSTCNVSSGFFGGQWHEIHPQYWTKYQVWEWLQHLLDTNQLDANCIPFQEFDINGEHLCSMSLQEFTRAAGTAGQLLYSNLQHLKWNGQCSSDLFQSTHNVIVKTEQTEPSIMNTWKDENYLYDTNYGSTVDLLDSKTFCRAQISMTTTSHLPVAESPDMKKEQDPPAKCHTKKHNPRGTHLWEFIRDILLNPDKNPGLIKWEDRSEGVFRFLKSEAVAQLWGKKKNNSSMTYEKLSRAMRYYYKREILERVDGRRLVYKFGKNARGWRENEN
The conditions noted are these: protein: recombinant; tags: N-terminal GST; dsDNA, one strand shown. A digest of the protocol:
as §1

In the next assay the target is SPI1 (Homo sapiens, UniProt P17947 1-270). The conditions noted are these: protein: recombinant; tags: N-terminal GST; dsDNA, one strand shown. A digest of the protocol: as §1
The target of the next assay is SPIB (Homo sapiens, UniProt Q01892 1-262). The conditions noted are these: protein: recombinant; tags: N-terminal GST; dsDNA, one strand shown. A digest of the protocol: as §1
A further assay has as its target T6, ELK3 (Homo sapiens, UniProt P41970 1-407).
T6 sequence: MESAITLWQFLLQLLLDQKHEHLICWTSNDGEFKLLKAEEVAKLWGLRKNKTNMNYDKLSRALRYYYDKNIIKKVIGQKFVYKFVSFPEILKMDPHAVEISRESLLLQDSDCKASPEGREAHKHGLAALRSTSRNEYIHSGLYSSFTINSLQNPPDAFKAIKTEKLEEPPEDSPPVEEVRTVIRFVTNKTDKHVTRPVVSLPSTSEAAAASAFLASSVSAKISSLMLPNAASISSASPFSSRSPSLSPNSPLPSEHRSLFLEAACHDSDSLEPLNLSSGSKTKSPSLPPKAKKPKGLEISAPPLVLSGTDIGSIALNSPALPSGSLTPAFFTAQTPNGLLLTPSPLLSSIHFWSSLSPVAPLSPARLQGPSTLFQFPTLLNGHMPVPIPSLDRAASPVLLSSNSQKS
The conditions noted are these: protein: recombinant; tags: N-terminal GST; dsDNA, one strand shown. A digest of the protocol:
as §1

The next assay concerns the target T7, FEV (Homo sapiens, UniProt Q99581 1-238).
T7 sequence: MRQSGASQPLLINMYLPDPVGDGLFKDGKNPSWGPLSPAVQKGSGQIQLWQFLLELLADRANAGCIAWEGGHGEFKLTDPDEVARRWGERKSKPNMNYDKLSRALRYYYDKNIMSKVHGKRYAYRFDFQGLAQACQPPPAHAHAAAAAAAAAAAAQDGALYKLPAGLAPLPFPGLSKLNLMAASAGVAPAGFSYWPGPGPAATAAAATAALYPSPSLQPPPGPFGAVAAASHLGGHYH
The conditions noted are these: protein: recombinant; tags: N-terminal GST; dsDNA, one strand shown. A digest of the protocol:
as §1

The target in another assay is ETV5 (Homo sapiens, UniProt P41161 1-510). The conditions noted are these: protein: recombinant; tags: N-terminal GST; dsDNA, one strand shown. A digest of the protocol:
as §1

In another assay the target is HSF1 (Homo sapiens, UniProt Q00613 1-529). The conditions noted are these: protein: recombinant; tags: N-terminal GST; chain copies: 3; dsDNA, one strand shown. A digest of the protocol:
as §1

The next assay has as its target ELF4 (Homo sapiens, UniProt Q99607 1-663). The conditions noted are these: protein: recombinant; tags: N-terminal GST; dsDNA, one strand shown. A digest of the protocol: as §1
The next assay addresses T8, ELK4 (Homo sapiens, UniProt P28324-2 1-405).
T8 sequence: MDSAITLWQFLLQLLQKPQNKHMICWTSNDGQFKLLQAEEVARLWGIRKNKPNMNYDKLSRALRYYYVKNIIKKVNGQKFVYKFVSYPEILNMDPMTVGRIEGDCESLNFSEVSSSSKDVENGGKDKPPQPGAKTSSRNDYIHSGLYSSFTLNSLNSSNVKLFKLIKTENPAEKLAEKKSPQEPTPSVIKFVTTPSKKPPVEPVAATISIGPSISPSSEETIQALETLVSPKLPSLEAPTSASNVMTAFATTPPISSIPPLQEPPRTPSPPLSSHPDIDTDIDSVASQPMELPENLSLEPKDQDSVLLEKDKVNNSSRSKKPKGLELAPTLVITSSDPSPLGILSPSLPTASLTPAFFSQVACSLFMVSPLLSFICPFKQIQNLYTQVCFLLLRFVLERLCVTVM
The conditions noted are these: protein: recombinant; tags: N-terminal GST; dsDNA, one strand shown. A digest of the protocol: as §1

The next assay deals with T9, ETV2 (Homo sapiens, UniProt O00321 1-342).
T9 sequence: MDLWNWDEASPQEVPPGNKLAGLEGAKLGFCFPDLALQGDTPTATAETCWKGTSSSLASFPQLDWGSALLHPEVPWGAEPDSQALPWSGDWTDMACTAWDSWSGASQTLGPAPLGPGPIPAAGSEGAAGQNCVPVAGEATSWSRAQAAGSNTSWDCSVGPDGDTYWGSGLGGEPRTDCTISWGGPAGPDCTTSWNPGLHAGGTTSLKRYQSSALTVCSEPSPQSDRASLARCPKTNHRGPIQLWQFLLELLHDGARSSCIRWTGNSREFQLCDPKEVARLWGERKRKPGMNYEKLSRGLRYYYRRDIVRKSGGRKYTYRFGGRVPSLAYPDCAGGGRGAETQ
The following applies: protein: recombinant; tags: N-terminal GST; dsDNA, one strand shown. In a few lines:
as §1

The target in the next assay is T10, ELF3 (Homo sapiens, UniProt P78545 1-371).
T10 sequence: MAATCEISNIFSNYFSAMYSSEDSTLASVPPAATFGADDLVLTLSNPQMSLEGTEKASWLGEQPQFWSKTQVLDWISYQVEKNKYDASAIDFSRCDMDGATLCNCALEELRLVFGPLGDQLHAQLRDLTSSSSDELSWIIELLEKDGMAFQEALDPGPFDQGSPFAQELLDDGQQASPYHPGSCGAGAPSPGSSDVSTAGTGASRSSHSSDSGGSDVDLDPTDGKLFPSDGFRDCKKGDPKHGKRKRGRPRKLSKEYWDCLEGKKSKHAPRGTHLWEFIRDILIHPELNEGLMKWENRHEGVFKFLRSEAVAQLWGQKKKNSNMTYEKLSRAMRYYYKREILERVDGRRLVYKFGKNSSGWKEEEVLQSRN
The following applies: protein: recombinant; tags: N-terminal GST; dsDNA, one strand shown. A digest of the protocol: as §1

In another assay the target is ETV1 (Homo sapiens, UniProt P50549 1-477). The following applies: protein: recombinant; tags: N-terminal GST; dsDNA, one strand shown. In a few lines: as §1
Sequence of ETV1 (P50549 whole entry): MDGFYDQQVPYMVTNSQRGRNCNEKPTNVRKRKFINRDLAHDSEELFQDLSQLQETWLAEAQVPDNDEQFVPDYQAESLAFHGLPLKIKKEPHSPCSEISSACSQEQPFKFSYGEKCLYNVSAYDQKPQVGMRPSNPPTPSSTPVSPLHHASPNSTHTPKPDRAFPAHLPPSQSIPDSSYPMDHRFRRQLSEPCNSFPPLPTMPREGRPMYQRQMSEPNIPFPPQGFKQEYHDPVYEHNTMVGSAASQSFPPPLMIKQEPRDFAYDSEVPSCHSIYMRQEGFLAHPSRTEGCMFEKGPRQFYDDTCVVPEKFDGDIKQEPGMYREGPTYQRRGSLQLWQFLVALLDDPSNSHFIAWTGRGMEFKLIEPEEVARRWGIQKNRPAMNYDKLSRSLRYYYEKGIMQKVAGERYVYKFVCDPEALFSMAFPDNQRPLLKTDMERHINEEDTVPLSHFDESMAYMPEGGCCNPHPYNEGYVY

Sequence of ELF4 (Q99607 whole entry): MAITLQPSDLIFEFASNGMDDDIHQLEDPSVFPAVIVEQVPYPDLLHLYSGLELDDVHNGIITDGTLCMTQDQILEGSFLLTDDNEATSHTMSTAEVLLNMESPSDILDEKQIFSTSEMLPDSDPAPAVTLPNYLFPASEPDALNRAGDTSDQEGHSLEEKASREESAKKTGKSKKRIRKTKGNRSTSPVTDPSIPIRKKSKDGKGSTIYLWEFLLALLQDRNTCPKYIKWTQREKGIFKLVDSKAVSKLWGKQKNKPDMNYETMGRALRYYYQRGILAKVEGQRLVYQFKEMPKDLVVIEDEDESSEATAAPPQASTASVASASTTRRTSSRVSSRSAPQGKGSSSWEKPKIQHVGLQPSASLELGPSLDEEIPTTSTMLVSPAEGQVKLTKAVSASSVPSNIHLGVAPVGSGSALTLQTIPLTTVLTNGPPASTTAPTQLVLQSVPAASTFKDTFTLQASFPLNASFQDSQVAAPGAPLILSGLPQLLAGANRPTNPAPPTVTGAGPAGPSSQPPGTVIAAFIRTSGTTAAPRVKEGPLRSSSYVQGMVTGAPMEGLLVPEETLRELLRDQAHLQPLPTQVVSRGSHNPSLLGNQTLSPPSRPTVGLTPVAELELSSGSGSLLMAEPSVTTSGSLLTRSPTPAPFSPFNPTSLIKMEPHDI
Sequence of ETV5 (P41161 whole entry): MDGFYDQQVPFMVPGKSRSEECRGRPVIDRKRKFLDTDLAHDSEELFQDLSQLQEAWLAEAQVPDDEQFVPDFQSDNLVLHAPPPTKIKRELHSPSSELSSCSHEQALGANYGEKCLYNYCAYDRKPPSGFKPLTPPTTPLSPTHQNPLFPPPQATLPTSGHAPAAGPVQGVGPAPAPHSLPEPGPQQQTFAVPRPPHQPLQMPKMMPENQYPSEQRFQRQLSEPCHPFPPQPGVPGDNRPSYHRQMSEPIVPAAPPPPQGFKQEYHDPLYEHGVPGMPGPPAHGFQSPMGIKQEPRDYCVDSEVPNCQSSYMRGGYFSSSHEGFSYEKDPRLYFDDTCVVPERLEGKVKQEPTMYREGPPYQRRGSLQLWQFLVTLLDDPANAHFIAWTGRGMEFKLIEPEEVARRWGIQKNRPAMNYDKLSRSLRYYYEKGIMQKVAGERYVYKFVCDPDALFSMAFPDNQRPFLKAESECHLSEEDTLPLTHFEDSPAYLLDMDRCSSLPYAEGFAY
Sequence of HSF1 (Q00613 whole entry): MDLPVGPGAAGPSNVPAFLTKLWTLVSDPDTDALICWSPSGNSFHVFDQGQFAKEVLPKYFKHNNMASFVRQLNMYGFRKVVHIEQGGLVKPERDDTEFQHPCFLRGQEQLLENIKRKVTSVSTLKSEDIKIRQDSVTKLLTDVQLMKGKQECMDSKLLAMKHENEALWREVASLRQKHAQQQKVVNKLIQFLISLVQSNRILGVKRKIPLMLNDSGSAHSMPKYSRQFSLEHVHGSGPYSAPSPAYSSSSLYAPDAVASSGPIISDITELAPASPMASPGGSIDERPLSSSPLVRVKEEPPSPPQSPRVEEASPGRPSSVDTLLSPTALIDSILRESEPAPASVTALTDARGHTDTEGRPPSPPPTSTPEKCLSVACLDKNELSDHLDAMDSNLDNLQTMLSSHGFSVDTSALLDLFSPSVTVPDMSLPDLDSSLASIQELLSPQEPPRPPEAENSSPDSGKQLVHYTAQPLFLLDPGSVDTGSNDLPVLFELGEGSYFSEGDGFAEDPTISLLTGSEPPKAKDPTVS
Sequence of ELF1 (P32519 whole entry): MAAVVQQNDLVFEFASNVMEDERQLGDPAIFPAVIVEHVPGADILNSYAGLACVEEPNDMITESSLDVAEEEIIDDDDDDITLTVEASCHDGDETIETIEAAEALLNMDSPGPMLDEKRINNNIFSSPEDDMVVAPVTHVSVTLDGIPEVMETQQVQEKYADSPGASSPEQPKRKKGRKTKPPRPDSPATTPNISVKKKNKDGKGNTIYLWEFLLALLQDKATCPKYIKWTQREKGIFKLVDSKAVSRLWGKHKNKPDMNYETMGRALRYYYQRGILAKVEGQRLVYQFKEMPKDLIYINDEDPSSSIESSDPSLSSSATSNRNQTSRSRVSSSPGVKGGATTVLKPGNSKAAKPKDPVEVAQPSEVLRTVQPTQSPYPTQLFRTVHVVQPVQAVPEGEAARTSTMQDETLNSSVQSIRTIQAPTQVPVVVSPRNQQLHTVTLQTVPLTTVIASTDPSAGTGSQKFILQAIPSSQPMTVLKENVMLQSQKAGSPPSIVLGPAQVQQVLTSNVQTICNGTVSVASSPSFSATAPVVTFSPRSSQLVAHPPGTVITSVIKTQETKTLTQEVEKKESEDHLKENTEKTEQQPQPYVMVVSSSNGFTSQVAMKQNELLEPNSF
Sequence of SPIB (Q01892 whole entry): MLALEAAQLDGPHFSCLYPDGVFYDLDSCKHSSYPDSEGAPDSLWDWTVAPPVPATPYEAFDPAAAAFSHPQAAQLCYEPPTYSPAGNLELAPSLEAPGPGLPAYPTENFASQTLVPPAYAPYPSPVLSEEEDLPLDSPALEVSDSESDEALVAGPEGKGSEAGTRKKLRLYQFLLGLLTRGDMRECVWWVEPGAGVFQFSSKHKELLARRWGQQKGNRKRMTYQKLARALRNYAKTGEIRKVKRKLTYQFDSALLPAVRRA

ACTGTT: the binding signal is 1.15 fold enrichment (6-mer frequency, TF over GST control) with FLI1; 1.03 fold enrichment (6-mer frequency, TF over GST control) with ELK1; 1.23 fold enrichment (6-mer frequency, TF over GST control) in the assay with GABPA; 1.16 fold enrichment (6-mer frequency, TF over GST control) in the assay with ERG; 1.11 fold enrichment (6-mer frequency, TF over GST control) with ELF1; 1.13 fold enrichment (6-mer frequency, TF over GST control) with EHF. Besides, the binding signal in the assay with SPI1 was 1.16 fold enrichment (6-mer frequency, TF over GST control); with SPIB, 1.15 fold enrichment (6-mer frequency, TF over GST control); with ELK3, 1.18 fold enrichment (6-mer frequency, TF over GST control); with FEV, 1.1 fold enrichment (6-mer frequency, TF over GST control); with ETV5 it was 1.1 fold enrichment (6-mer frequency, TF over GST control); in the assay with HSF1, 1.03 fold enrichment (6-mer frequency, TF over GST control). For the same sequence, the binding signal with ELF4 was 1.2 fold enrichment (6-mer frequency, TF over GST control); with ELK4, 1.09 fold enrichment (6-mer frequency, TF over GST control); in the assay with ETV2, 1.23 fold enrichment (6-mer frequency, TF over GST control); with ELF3, 1.03 fold enrichment (6-mer frequency, TF over GST control); in the assay with ETV1 it was 1.12 fold enrichment (6-mer frequency, TF over GST control).
